From PubChem BioAssay (NCATS)
Several values for one entry are separate records, joined by “and”; a condition that tells them apart may be missing. Equal values may be shown once. Inconclusive results are not listed. Where a call stands in place of a potency, no number is given. Activity calls are given as the source filed them. Unless noted, the call rests on the fitted dose curve; in most records, active means well fitted curve in the direction sought with a large enough effect; inconclusive means small, poorly fitted or top-dose-only effect, or another doubt; inactive means no such curve, though single readings can be large; an effect the other way counts as inactive or inconclusive.

What was measured:
[1] = Validation of Assay for Modulators of Lamin A Splicing (AID 1459; active means well fitted curve in the direction sought with a large enough effect in the signal ratio; the % refers to the signal ratio;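 further: cells exposed to compound for two days before reading; ratio rise marks activators and ratio drop marks inhibitors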)
In short: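 Dual-reporter HeLa S3 line (lamin A-EGFP minigene, DsRed2) treated with compounds 48 hrs, 0.5% DMSO final. Endpoint: EGFP/DsRed2 total intensity ratio from laser-scanning microplate cytometry.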

[2] = qHTS Assay for Lipid Storage Modulators (AID 1519; calls by dose curve); conditions: Drosophila S3 cells, BODIPY lipid droplet/cell ratio, laser cytometry, cells loaded with oleic acid
In short: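 Cells seeded at 5,000 per well were treated with compounds over a concentration series and loaded with oleic acid (400 uM, as added). Lipid droplet fluorescence (488 nm excitation, 500-530 nm channel) was read by laser-scanning cytometry and normalized to 20 uM Triacsin C.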

[3] = molecular target: Alpha-galactosidase A (Homo sapiens) (UniProt P06280); assay: Counterscreen for Glucocerebrosidase Inhibitors: qHTS Assay for Human alpha-Galactosidase at pH 4.5 (AID 992)
In short: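 Read-out is 4-methylumbelliferone fluorescence (365 nm excitation, 440 nm emission) after a pH 10 NaOH/glycine stop. Reactions held 2 nM enzyme and 80 uM substrate at pH 4.5 for 20 min at room temperature.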

[4] = molecular target: alpha-glucosidase (Oryza sativa, rice) (UniProt Q653V4); assay: Counterscreen for Glucocerebrosidase Inhibitors: qHTS Assay for Rice alpha-Glucosidase at pH 5.0 (AID 997)
In short: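 Rice alpha-glucosidase (4 nM final) with 400 uM 4-methylumbelliferyl-alpha-D-glucopyranoside in citrate buffer pH 5.0, 20 min at room temperature, stopped at pH 10; fluorescence 365/440 nm, compounds 0.7 nM–77 uM, AC50 from Hill fits.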

[5] = Cell Viability - LYMP2-018 (AID 985);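 further: potency means the concentration at half of the fitted maximal effect; compound exposure lasted 24 hr at 37 °C; nearly all actives have a fitted effect of over 50% in size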
In short: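 Human lymphoblastoid LYMP2-018 cells, 2500/well, settled 5 hr at 37 C then exposed to compound 24 hr at 37 C; intracellular ATP measured by CellTiter-Glo luminescence. AC50 from Hill-equation concentration-response fits.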

[6] = Cell Viability - LYMP2-022 (AID 987); further: potency means the concentration at half of the fitted maximal effect; nearly all actives have a fitted effect of over 55% in size
In short: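 LYMP2-022 lymphoblastoid cells (2500/well, complete medium) were treated with compounds for 24 hours at 37 C; intracellular ATP was then read by CellTiter-Glo luminescence after 30 min at room temperature. AC50 values were derived from Hill-equation fits.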

[7] = Cell Viability - LYMP1-002 - Assay at 40 hr (AID 994); further: potency means the concentration at half of the fitted maximal effect; nearly all actives have a fitted effect of over 60% in size
In short: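 LYMP1-002 human lymphoblastoid cells (2500/well, complete medium) were treated with compounds for 40 hr at 37 C. Intracellular ATP was measured by CellTiter-Glo luminescence, and AC50 values came from Hill-equation fits of concentration-response data; tetraoctylammonium bromide was the positive control.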

[8] = measured here: cell count channel max response
[9] = measured here: lipid channel max response

Chain of Alpha-galactosidase A (Homo sapiens) (P06280 whole entry, looked up): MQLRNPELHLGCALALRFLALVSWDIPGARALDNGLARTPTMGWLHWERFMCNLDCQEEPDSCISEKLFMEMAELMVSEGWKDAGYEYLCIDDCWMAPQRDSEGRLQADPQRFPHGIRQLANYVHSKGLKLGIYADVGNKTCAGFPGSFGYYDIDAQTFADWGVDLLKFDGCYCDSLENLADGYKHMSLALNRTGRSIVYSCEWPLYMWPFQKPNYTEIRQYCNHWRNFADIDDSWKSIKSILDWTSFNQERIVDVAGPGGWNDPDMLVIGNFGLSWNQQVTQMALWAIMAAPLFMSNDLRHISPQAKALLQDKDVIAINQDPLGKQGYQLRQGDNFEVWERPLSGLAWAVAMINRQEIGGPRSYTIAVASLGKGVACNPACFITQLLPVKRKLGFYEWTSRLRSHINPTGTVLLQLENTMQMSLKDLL

Question: Which results are given for CN1CCc2cc(O)c(O)cc2C(c2ccccc2)C1 (configuration not stated)?
Answer: outcome [1]: inactive; activity change, negative = inhibition ([2]; at 57.5 µM (top of the series)): -0.441% (inactive); max response [2, 8]: 31.9%; max response [2, 9]: 29.5%

Question: With Cc1ccccc1CNc1ncnc2c1ncn2C1OC(CO)C(O)C1O (configuration not stated) as the molecule, how does the outcome [1] read?
Answer: inactive

Question: And the activity change, negative = inhibition ([2]; at 57.5 µM (top of the series))?
Answer: 0.209% (inactive)

Question: What about the max response [2, 8] of the same molecule?
Answer: -22.5%

Question: What about the max response [2, 9] of the same molecule?
Answer: -21.9%

Question: Which outcome [3] does the source give for NCCCCCCCCCCN here?
Answer: inactive

Question: And the outcome [4]?
Answer: inactive

Question: And the outcome [1]?
Answer: inactive

Question: And the activity change, negative = inhibition ([2]; at 57.5 µM (top of the series))?
Answer: -1.41% (inactive)

Question: What about the max response [2, 8] of the same molecule?
Answer: 42.1%

Question: And the max response [2, 9]?
Answer: 42.6%

Question: What does the source list for OCC1O[C@H](O)C(Cl)C(O)C1O (some centres not stated)?
Answer: outcome [1]: inactive; activity change, negative = inhibition ([2]; at 57.5 µM (top of the series)): 0.529% (inactive); max response [2, 8]: -14.2%; max response [2, 9]: -14.7%

Question: What does the source list for Cn1c(=O)c2[nH]c(-c3ccccc3)nc2n(C)c1=O?
Answer: outcome [3]: inactive; outcome [4]: inactive; outcome [1]: inactive; activity change, negative = inhibition ([2]; at 57.5 µM (top of the series)): 1.32% (inactive); max response [2, 8]: 63.6%; max response [2, 9]: 55.6%

Question: Which results are given for C=C/C(C)=C/[C@@]1(C)SC(=O)C(C)=C1O?
Answer: outcome [1]: inactive; activity change, negative = inhibition ([2]; at 57.5 µM (top of the series)): 0.111% (inactive); max response [2, 8]: 30.8%; max response [2, 9]: 34%

Question: With O=C(O)c1cc([N+](=O)[O-])ccc1NCCCc1ccccc1 as the molecule, how does the outcome [3] read?
Answer: inactive

Question: And the outcome [4]?
Answer: inactive

Question: And the outcome [1]?
Answer: inactive

Question: What about the activity change, negative = inhibition ([2]; at 57.5 µM (top of the series)) of the same molecule?
Answer: 0.312% (inactive)

Question: And the max response [2, 8]?
Answer: -11.5%

Question: What about the max response [2, 9] of the same molecule?
Answer: -12.2%

Question: What does the source list for CCCCCCOc1ccccc1C(N)=O?
Answer: activity change, negative = inhibition ([2]; at 57.5 µM (top of the series)): 12.4% (inactive); max response [2, 8]: 7.6%; max response [2, 9]: 24%

Question: With N.N.O=C(O)C1(C(=O)O)CCC1.[Pt] as the molecule, how does the outcome [3] read?
Answer: inactive

Question: What about the outcome [4] of the same molecule?
Answer: inactive

Question: What about the outcome [1] of the same molecule?
Answer: inactive

Question: And the activity change, negative = inhibition ([2]; at 57.5 µM (top of the series))?
Answer: 7.88% (inactive) and 0.357% (inactive)

Question: What about the max response [2, 8] of the same molecule?
Answer: 15.2% and -33.4%

Question: And the max response [2, 9]?
Answer: 23.7% and -31.2%

Question: Which results are given for O=C(O)c1cc(=O)c2c(Cl)cc(Cl)cc2[nH]1?
Answer: outcome [3]: inactive; outcome [4]: inactive; outcome [1]: inactive; activity change, negative = inhibition ([2]; at 57.5 µM (top of the series)): 4.31% (inactive) and -0.435% (inactive); max response [2, 8]: 15.8% and 12.6%; max response [2, 9]: 22.3% and 11.7%

Question: With CCCn1c(=O)c2[nH]c(-c3ccc(OCC(=O)NCCN)cc3)nc2n(CCC)c1=O as the molecule, how does the outcome [3] read?
Answer: inactive

Question: What about the outcome [4] of the same molecule?
Answer: inactive

Question: What about the outcome [1] of the same molecule?
Answer: inactive

Question: Which results are given for C[N+](C)(CCCCCC[N+](C)(C)CCCN1C(=O)c2cccc3cccc(c23)C1=O)CCCN1C(=O)c2cccc3cccc(c23)C1=O?
Answer: outcome [3]: inactive; outcome [4]: inactive; outcome [1]: inactive

Question: With N=C(N)SCCc1ccc(CCSC(=N)N)cc1 as the molecule, how does the outcome [3] read?
Answer: inactive

Question: What about the outcome [4] of the same molecule?
Answer: inactive

Question: What about the outcome [1] of the same molecule?
Answer: inactive

Question: With NO as the molecule, how does the outcome [3] read?
Answer: inactive

Question: And the outcome [4]?
Answer: inactive

Question: And the outcome [1]?
Answer: inactive

Question: What does the source list for COC(=O)c1c(C)[nH]c(C)c1C(=O)c1ccccc1Cc1ccccc1?
Answer: outcome [3]: inactive; outcome [4]: inactive; outcome [1]: inactive

Question: Which results are given for C[C@@H](NC(=O)/C(C#N)=C/c1ccc(O)c(O)c1)c1ccccc1?
Answer: outcome [3]: inactive; outcome [4]: inactive; outcome [1]: inactive

Question: Which outcome [3] does the source give for N#C/C(=C\c1ccc(O)c(O)c1)C(=O)NCc1ccccc1 here?
Answer: inactive

Question: What about the outcome [4] of the same molecule?
Answer: inactive

Question: What about the outcome [1] of the same molecule?
Answer: inactive

Question: Which outcome [3] does the source give for O=C(O)c1cc(=O)c2ccccc2[nH]1 here?
Answer: inactive

Question: And the outcome [4]?
Answer: inactive

Question: And the outcome [1]?
Answer: inactive

Question: And the activity change, negative = inhibition ([2]; at 57.5 µM (top of the series))?
Answer: 3.93% (inactive) [middle of 4 runs]

Question: Which results are given for CN(C)c1nc(N)c(C(=O)N=C(N)N)nc1Cl?
Answer: outcome [3]: inactive; outcome [4]: inactive; outcome [1]: inactive; activity change, negative = inhibition ([2]; at 57.5 µM (top of the series)): 1.32% (inactive); max response [2, 8]: -30.3%; max response [2, 9]: -31.1%

Question: What does the source list for Clc1ccc(N2CCN(Cc3c[nH]c4ncccc34)CC2)cc1?
Answer: outcome [3]: inactive; outcome [4]: inactive; outcome [1]: inactive

Question: With COc1cccc(C(=O)NCCN2CCN(c3ccc(Cl)cc3)CC2)c1 as the molecule, how does the outcome [3] read?
Answer: inactive

Question: What about the outcome [4] of the same molecule?
Answer: inactive

Question: What about the outcome [1] of the same molecule?
Answer: inactive

Question: What about the activity change, negative = inhibition ([2]; at 57.5 µM (top of the series)) of the same molecule?
Answer: -1.54% (inactive)

Question: And the max response [2, 8]?
Answer: -16.3%

Question: And the max response [2, 9]?
Answer: -18.1%

Question: Which results are given for COc1ccc(/C=C/C(=O)Nc2ccccc2C(=O)O)cc1OC?
Answer: outcome [3]: inactive; outcome [4]: inactive; outcome [1]: inactive

Question: Which results are given for NC(=O)C(=O)O?
Answer: outcome [3]: inactive; outcome [4]: inactive; outcome [1]: inactive

Question: Which results are given for CNCC[C@H](Oc1ccc(C(F)(F)F)cc1)c1ccccc1?
Answer: outcome [3]: inactive; outcome [4]: inactive; outcome [1]: inactive

Question: For Nc1cc(-c2ccncc2)c[nH]c1=O, which activity change, negative = inhibition ([2]; at 25.7 µM (top of the series)) is on record?
Answer: 3.03% (inactive)

Question: And the max response [2, 8]?
Answer: 5.25%

Question: And the max response [2, 9]?
Answer: 9.64%

Question: With Nc1ccc(C(=O)O)c(O)c1 as the molecule, how does the activity change, negative = inhibition ([2]; at 57.5 µM (top of the series)) read?
Answer: -7.1% (inactive)

Question: And the max response [2, 8]?
Answer: 19.5%

Question: And the max response [2, 9]?
Answer: 14%

Question: Which outcome [3] does the source give for N#C/C(=C\c1ccc(O)c(O)c1)C(=O)NCCCc1ccccc1 here?
Answer: inactive

Question: And the outcome [4]?
Answer: inactive

Question: What about the outcome [1] of the same molecule?
Answer: inactive

Question: What does the source list for c1cnc2c(c1)ccc1cccnc12?
Answer: Potency [5]: 25.1 µM (active); Potency [6]: 12.6 µM (active); outcome [3]: inactive; Potency [7]: 12.6 µM (active); outcome [4]: inactive; outcome [1]: inactive

Question: For O=c1[nH]c2cc([N+](=O)[O-])c([N+](=O)[O-])cc2[nH]c1=O, which outcome [3] is on record?
Answer: inactive

Question: What about the outcome [4] of the same molecule?
Answer: inactive

Question: And the outcome [1]?
Answer: inactive

Question: And the activity change, negative = inhibition ([2]; at 57.5 µM (top of the series))?
Answer: 3.97% (inactive)

Question: What about the max response [2, 8] of the same molecule?
Answer: -1.11%

Question: What about the max response [2, 9] of the same molecule?
Answer: 2.64%

Question: Which outcome [3] does the source give for Fc1ccc(C(OCCCc2cnc[nH]2)c2ccc(F)cc2)cc1 here?
Answer: inactive

Question: And the outcome [4]?
Answer: inactive

Question: What about the outcome [1] of the same molecule?
Answer: inactive

Question: Which results are given for N#C/C(=C\c1ccc(O)c(O)c1)C(=O)c1ccc(O)c(O)c1?
Answer: outcome [3]: inactive; outcome [4]: inactive; outcome [1]: inactive; activity change, negative = inhibition ([2]; at 57.5 µM (top of the series)): -0.353% (inactive); max response [2, 8]: 19.5%; max response [2, 9]: 19.3%

Question: With CC(=O)SCC[N+](C)(C)C as the molecule, how does the outcome [3] read?
Answer: inactive

Question: And the outcome [4]?
Answer: inactive

Question: What about the outcome [1] of the same molecule?
Answer: inactive

Question: What does the source list for Cc1cc(NC(=O)Nc2ccc3c(ccn3C)c2)sn1?
Answer: outcome [3]: inactive; outcome [4]: inactive; outcome [1]: inactive

Question: Which outcome [3] does the source give for CN(C)C(N)=NCCC[C@H](N)C(=O)O here?
Answer: inactive

Question: And the outcome [4]?
Answer: inactive

Question: What about the outcome [1] of the same molecule?
Answer: inactive

Question: Which results are given for O=C(Nc1ccccc1)c1cc([N+](=O)[O-])ccc1Cl?
Answer: outcome [3]: inactive; outcome [4]: inactive; outcome [1]: inactive

Question: For O=C(O)CC[C@@H](C(=O)O)N1C(=O)c2ccccc2C1=O, which outcome [3] is on record?
Answer: inactive

Question: What about the outcome [4] of the same molecule?
Answer: inactive

Question: What about the outcome [1] of the same molecule?
Answer: inactive

Question: With NCCNC(=O)c1ncsc1-c1cccc(F)c1 as the molecule, how does the outcome [3] read?
Answer: inactive

Question: What about the outcome [4] of the same molecule?
Answer: inactive

Question: What about the outcome [1] of the same molecule?
Answer: inactive

Question: With CCCCN1CCC(n2c(=O)[nH]c3ccccc32)CC1 as the molecule, how does the outcome [3] read?
Answer: inactive

Question: What about the outcome [4] of the same molecule?
Answer: inactive

Question: What about the outcome [1] of the same molecule?
Answer: inactive

Question: Which results are given for CC(C(=O)O)c1ccc(C(=O)c2cccs2)cc1 (configuration not stated)?
Answer: activity change, negative = inhibition ([2]; at 57.5 µM (top of the series)): 15.6% (inactive); max response [2, 8]: 8.76%; max response [2, 9]: 31%
